Our source for the log2 fold change values is the supplement of paper PMC12819154, “High-throughput peptide-centric local stability assay extends protein–ligand identification to membrane proteins, tissues and bacteria” (Nature Structural & Molecular Biology, 2025).
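Note: lysate desalted by size exclusion to strip endogenous ATP, peptide intensities built from DIA-NN precursor signals, and peptides missing any value discarded before comparison.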

This test has as its target T1, UniProt P76038.
T1 sequence (whole entry): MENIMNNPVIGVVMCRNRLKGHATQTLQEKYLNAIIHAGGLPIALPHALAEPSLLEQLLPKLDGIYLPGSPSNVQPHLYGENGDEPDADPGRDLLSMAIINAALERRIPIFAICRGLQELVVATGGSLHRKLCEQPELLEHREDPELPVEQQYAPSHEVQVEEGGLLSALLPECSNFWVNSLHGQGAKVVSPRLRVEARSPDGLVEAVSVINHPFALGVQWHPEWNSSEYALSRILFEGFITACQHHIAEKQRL
Put plainly: log2 fold change of tryptic peptide abundance, ligand vs vehicle (limited proteolysis) (log2 ratio); higher = more trypsin-susceptible (destabilized). As to conditions: peptide sequence: GLQELVVATGGSLHRK; peptide start residue: 116; ligand concentration: 5 mM; sample: E. coli desalted lysate; replicate design: treated before aliquoting. As to the method:
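HT-PELSA: desalted E. coli K-12 BW25113 lysate (with 12 mM MgCl2) incubated with 5 mM ATP (pH 7) or water for 30 min at 25 C, then a 4 min trypsin pulse at 22 C. Peptides were quantified by DIA-MS (4 replicates). Value is the peptide log2 fold change (treated/control); negative = stabilized. Scale: negative = ligand-stabilized region.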
As for `Nc1ncnc2c1ncn2[C@@H]1O[C@H](COP(=O)(O)OP(=O)(O)OP(=O)(O)O)[C@@H](O)[C@H]1O` [adenosine 5'-triphosphate], the log2 fold change was 1.55.
